The campaign covered roughly 50,000 compounds. About 800 (1.6%) showed an effect of 50% or more. What follows is part of a selection rich in strong results, with near analogues and random picks from the rest.

Chain of Bcl-2-like protein 10 (Homo sapiens) (Q9HD36 whole entry, looked up): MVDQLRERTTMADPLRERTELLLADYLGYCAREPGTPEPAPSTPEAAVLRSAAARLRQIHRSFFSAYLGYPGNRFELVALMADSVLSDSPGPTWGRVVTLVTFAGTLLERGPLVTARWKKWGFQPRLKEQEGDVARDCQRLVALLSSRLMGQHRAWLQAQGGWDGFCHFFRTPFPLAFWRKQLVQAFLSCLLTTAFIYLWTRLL

This assay addresses Bcl-2-like protein 10 (Homo sapiens) (UniProt Q9HD36). Briefly: TR3 peptide-Bcl-B binding displacers, biochemical primary FP assay, phenotype converters (AID 1240).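 Further: 0% = Bcl-B with tracer peptide and DMSO and 100% = tracer peptide lacking Bcl-B.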 Conditions: GST-Bcl-B / FITC-TR3 peptide fluorescence polarization; stronger effect = higher value; compound at 3.75 mg/L. For orientation: In fluorescence polarisation assays a small probe gives low polarisation when free and higher when bound to something large.
As for `CCN1C(=O)/C(=C\c2cc(Cl)c(OCCOc3cccc(OC)c3)c(OC)c2)SC1=S`, the displacement is 2.9%.
The figure for `Cc1ccc(Cc2cnc(NC(=O)c3cccc([N+](=O)[O-])c3)s2)cc1` is 26.3%.
As to `CC(=O)Oc1ccc(C(=O)N2c3ccccc3Sc3ccccc32)cc1`, the displacement came out at -7.2%.
Under `CCCCN(CC)c1cnn(-c2ccccc2)c(=O)c1N` stands 10.6%; under `CCCOc1ccc(C2=NNC(=O)CC2)cc1`, 3.6%; under `COC(=O)c1cccc(S(=O)(=O)N2CCOCC2)c1`, -16%.
For the compound `COc1cc(C(=O)c2cc(Br)ccc2NC(=O)COc2ccccc2)cc(OC)c1OC`, the displacement amounted to 57.3%.
Turning to `Cc1ccc(NC(=O)COC(=O)c2ccn(C)n2)cc1`, the displacement was found to be 13.5%.
Under `COc1ccccc1NC(=O)N1CCOCC1` stands -6.8%; under `CCOC(=O)C1=C(c2ccccc2)N=c2s/c(=C\c3cccnc3)c(=O)n2C1c1cc(OC)ccc1OC` (stereo unspecified), -3%.
Under `CCOc1ccc(C(=O)Nc2cccc(C(F)(F)F)c2)cc1Cl` stands -12%; under `O=C(NCC1CCS(=O)(=O)C1)OC1CCCCC1` (stereo unspecified), 2%; under `CC(=O)CCc1oc2ccc(Br)cc2c1-c1ccc(C)o1`, -10.4%.
Under `O=C1S/C(=C\c2ccc(Br)o2)C(=O)N1c1ccc(Cl)cc1` stands 88.9%; under `C=CCNC(=O)C1CC(=O)N(c2ccc(C)cc2)C1` (stereo unspecified), -7.4%; under `COc1ccc(-c2noc(-c3ccc(C)c([N+](=O)[O-])c3)n2)cc1OC`, 54.4%.
Consider `O=C(c1ccco1)N(C(=O)c1ccco1)c1cc(C(F)(F)F)ccc1Cl`, for which the displacement amounted to -3.3%.
The figure for `Cc1ccc(N2C(=O)NC(=O)/C(=C\c3ccc(N4CCCCC4)o3)C2=O)cc1` is -139%; for `COc1ccc(C)cc1NC(=O)COc1ccc(Cl)cc1C` it is -5.2%; for `CCc1ccc(OCC(=O)Nc2ccc(O)c(-c3nc4cc(C)ccc4o3)c2)cc1` it is 7.4%.
In the case of `O=C(NCc1cccnc1)C(=O)N1CCCCC1`, the displacement is -1.4%.
Turning to `COc1cc(OC)c([N+](=O)[O-])cc1/C=C1\C=C(c2ccc(Br)cc2)OC1=O`, the displacement is 49.1%.
In the case of `CCOC(=O)c1csc(NC(=O)c2ccc(C(=O)c3ccccc3)cc2)n1`, the displacement was determined as -24.4%.
Consider `O=C(Nc1ccccc1C(=O)Nc1ccccn1)c1ccc([N+](=O)[O-])cc1`, for which the displacement was 45.1%.
Under `O=C(NCCNc1ccc(Cl)cc1[N+](=O)[O-])c1ccccc1F` stands -0.6%; under `CN(C)c1ccc(C(O)C(C)(O)c2nc3ccccc3n2C)cc1` (stereo unspecified), 6.1%; under `CC(=O)Nc1cccc(-c2nc3cc(C)ccc3o2)c1C`, 99.7%.
Under `Oc1c(Cl)cc(Cl)cc1C=Nc1cccc(C(F)(F)F)c1` stands 2.4%.
Under `Cc1c(Cl)cccc1NC(=O)C1c2ccccc2Oc2ccccc21` stands 11.9%; under `COc1c(Cl)ccc(Cl)c1C(=O)Nc1ccc(I)cc1`, -9.5%.
Take `COc1ccc(/C=C/C(=O)NCCc2c[nH]c3ccccc23)cc1OC`: the displacement was -5%.
Consider `C=CCN1C(=O)/C(=C\c2cn(CCOc3cccc(OC)c3)c3ccccc23)SC1=S`, for which the displacement is 91.7%.
The figure for `COC(=O)c1ccccc1-c1ccc(/C=C2/SC(=S)N(c3ccccc3)C2=O)o1` is 70%.
In the case of `CCCCOc1ccc(C(=O)O/N=C2/CCc3cc(OC)ccc32)cc1`, the displacement was 2%.
The figure for `Cc1c(/C=C2\C(=O)NC(=O)N(c3ccc(Cl)cc3)C2=O)c2ccccc2n1C` is 104%; for `Cc1ccsc1/C=C(\C#N)c1nc(-c2cccc([N+](=O)[O-])c2)cs1` it is 147%.
For the compound `CCOc1ccc(/C=C2/NC(=S)NC2=O)cc1`, the displacement was 10.8%.
The figure for `O=C(COc1ccc(Cl)cc1Cl)Nc1ccc(Br)c(Cl)c1` is -5.5%; for `COCCN1C(=O)/C(=C\c2ccc3c(c2)OCO3)C(C(=O)OC)=C1C` it is -8%; for `COc1ccc(/C=C2\C(=O)NC(=O)N(c3cccc(Br)c3)C2=O)cc1OC` it is 120%.
Under `CCOC(=O)C1=C(C)N=c2s/c(=C\c3ccccc3Cl)c(=O)n2C1c1ccc(OC)c(OC)c1` (stereo unspecified) stands 106%; under `COc1ccccc1N1C(=O)NC(=O)/C(=C/c2c(OC)ccc3ccccc23)C1=O`, 1.1%; under `O=C(CC1S/C(=N\N=C\c2ccccc2)NC1=O)Nc1ccc(C(=O)O)cc1` (stereo unspecified), 69.5%.
On to `COC(=O)c1ccccc1NC(=O)CSc1nc2ccc(N3C(=O)c4ccccc4C3=O)cc2s1`, for which the displacement was 3.2%.
Take `c1ccc2nc3c(cc(N4CCOCC4)c4ccccc43)nc2c1`: the displacement worked out at 147%.
With `O=C(CCCN1C(=O)/C(=C/c2ccccc2)SC1=S)Nc1ccccc1C(=O)O`, the displacement turned out to be 2%.
On to `Cc1ccccc1C(=O)Nc1cccc(NC(=O)c2ccc(-c3ccc(Br)cc3)o2)c1`, for which the displacement is 21.4%.
The figure for `COc1cc(C(=O)Nc2ccc(Br)cc2C(=O)c2cc(OC)c(OC)c(OC)c2)cc(OC)c1OC` is 22.3%.
Take `O=C1C2ON(c3ccccc3)C(c3ccco3)C2C(=O)N1c1ccc(N2CCOCC2)cc1` (stereo unspecified): the displacement worked out at 2.3%.
Regarding `O=c1[nH]c(=O)n(-c2ccccc2Cl)c(O)c1C=NCCCn1ccnc1`, the displacement is 11.5%.
Under `Cc1cccc(N2C(=O)Cn3c2nc2c3c(=O)n(C)c(=O)n2C)c1` stands -5.8%.
With `CCOC(=O)/C(C#N)=C\c1ccc(F)cc1`, the displacement amounted to 2.3%.
On to `O=[N+]([O-])c1cccc(Cl)c1N1CCN(CCO)CC1`, for which the displacement was 89.3%.
The figure for `CC(=O)N(Cc1ccc2c(c1)OCO2)C1CC(=O)N(c2cccc(Cl)c2)C1=O` (stereo unspecified) is 16%.
Under `COC(=O)C1=C(C)N(c2ccccc2F)C(=O)/C1=C\c1sccc1C` stands 7.8%.

The record behind these values is PubChem BioAssay AID1240 (Sanford-Burnham Center for Chemical Genomics, 2008).
